Positions count from the first letter of the chain named. This is one part of a sample in which the strongest signals are shown more often than they occur.
B1: R410P1E11 (Tachypleus tridentatus), TAL2_TACTR (protein)
chain: MEKGTPPTHDSDNWMGRAKEIGNGGWDQFQFLFFDPNGYLYAVSNDKLYKASPPQSDTDNWIARATEIGSGGWSGFKFLFFHPNGYLYAVRGQRFYKALPPVSNQD
B2: SLR2P2A3 (Tachypleus tridentatus), TAL2_TACTR (protein)
chain: B1 chain with E20K, D27N, N45K, F76S, R91H, F95L

Legend:
Test in all cases: glycan array binding signal (z-score within array); higher = stronger binding
Conditions in all cases: glycan notation: IUPAC condensed, linker removed
[1] = target: Fuc(a1-2)Gal6S(b1-4)GlcNAc
In short: (§1)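 Negative Z-scores can be read as non-binding. The Z-score is calculated within each array and then averaged across arrays of one protein sequence at different concentrations or buffers and across linkers. Arrays, 3228 in all, were curated from the Consortium for Functional Glycomics database and kept only where the protein sequence was available.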

[2] = target: Fuc(a1-2)[Gal(a1-3)]Gal(b1-4)Glc
In short: as §1

[3] = target: Fuc(a1-2)[GalNAc(a1-3)]Gal(b1-4)GlcNAc
In short: as §1

[4] = target: Fuc(a1-2)[GalNAc(a1-3)]Gal(b1-4)[Fuc(a1-3)]GlcNAc
In short: as §1

[5] = target: Fuc(a1-2)[GalNAc(a1-4)]Gal(b1-4)GlcNAc
In short: as §1

Fuc(a1-4)GlcNAc = target: Fuc(a1-4)GlcNAc
In short: as §1

Gal(a1-4)Gal(b1-4)Glc = target: Gal(a1-4)Gal(b1-4)Glc
In short: as §1

Gal(b1-3)Gal(b1-4)GlcNAc = target: Gal(b1-3)Gal(b1-4)GlcNAc
In short: as §1

[6] = target: Gal(b1-3)GalNAc(b1-4)[Neu5Ac(a2-3)]Gal(b1-4)Glc
In short: as §1

[7] = target: Gal(b1-3)[Neu5Ac(a2-6)]GalNAc
In short: as §1

[8] = target: Gal(b1-4)GlcNAc(a1-6)Gal(b1-4)GlcNAc
In short: as §1

[9] = target: Gal(b1-4)GlcNAc(b1-3)Gal(b1-4)[Fuc(a1-3)]GlcNAc(b1-3)Gal(b1-4)[Fuc(a1-3)]GlcNAc
In short: as §1

[10] = target: Gal(b1-4)GlcNAc(b1-3)[Gal(b1-4)GlcNAc(b1-6)]Gal(b1-4)GlcNAc
In short: as §1

Gal3S6S(b1-4)GlcNAc6S = target: Gal3S6S(b1-4)GlcNAc6S
In short: as §1

GalNAc(a1-3)Gal = target: GalNAc(a1-3)Gal
In short: as §1

[11] = target: GlcNAc(a1-3)Gal(b1-4)GlcNAc
In short: as §1

[12] = target: GlcNAc(a1-6)Gal(b1-4)GlcNAc
In short: as §1

[13] = target: Man(a1-2)Man(a1-3)[Man(a1-2)Man(a1-6)]Man(a1-6)[Man(a1-2)Man(a1-2)Man(a1-3)]Man
In short: as §1

Man(a1-3)[Man(a1-6)]Man = target: Man(a1-3)[Man(a1-6)]Man
In short: as §1

[14] = target: Man(a1-3)[Man(a1-6)]Man(a1-6)[Man(a1-3)]Man(b1-4)GlcNAc(b1-4)GlcNAc
In short: as §1

[15] = target: Neu5Ac(a2-3)Gal(b1-3)GalNAc6S
In short: as §1

[16] = target: Neu5Ac(a2-3)Gal(b1-3)GlcNAc(b1-3)Gal(b1-3)GlcNAc
In short: as §1

[17] = target: Neu5Ac(a2-3)GalNAc(b1-4)GlcNAc
In short: as §1

Neu5Ac(a2-8)Neu5Ac = target: Neu5Ac(a2-8)Neu5Ac
In short: as §1

Fuc(a1-2)[Gal(a1-3)]Gal = target: Fuc(a1-2)[Gal(a1-3)]Gal
In short: as §1

[18] = target: Fuc(a1-2)[Gal(a1-4)]Gal(b1-4)GlcNAc
In short: as §1

Gal(a1-3)Gal = target: Gal(a1-3)Gal
In short: as §1

[19] = target: Gal(b1-3)GlcNAc(b1-3)Gal(b1-3)GlcNAc
In short: as §1

Gal3S(b1-4)GlcNAc6S = target: Gal3S(b1-4)GlcNAc6S
In short: as §1

GlcA(b1-3)GlcNAc = target: GlcA(b1-3)GlcNAc
In short: as §1

GlcNAc(b1-3)Gal(b1-4)Glc = target: GlcNAc(b1-3)Gal(b1-4)Glc
In short: as §1

Neu5Ac(a2-6)GalNAc = target: Neu5Ac(a2-6)GalNAc
In short: as §1

[20] = target: Neu5Ac(a2-8)Neu5Ac(a2-3)[GalNAc(b1-4)]Gal(b1-4)Glc
In short: as §1

Neu5Gc(a2-3)Gal(b1-4)Glc = target: Neu5Gc(a2-3)Gal(b1-4)Glc
In short: as §1

[21] = target: Neu5Gc(a2-3)Gal(b1-4)GlcNAc
In short: as §1

Neu5Gc(a2-6)GalNAc = target: Neu5Gc(a2-6)GalNAc
In short: as §1

Row | Binder | glycan array binding signal (z-score) [1] | glycan array binding signal (z-score) [2] | glycan array binding signal (z-score) [3] | glycan array binding signal (z-score) [4] | glycan array binding signal (z-score) [5] | glycan array binding signal (z-score) (Fuc(a1-4)GlcNAc) | glycan array binding signal (z-score) (Gal(a1-4)Gal(b1-4)Glc) | glycan array binding signal (z-score) (Gal(b1-3)Gal(b1-4)GlcNAc) | glycan array binding signal (z-score) [6] | glycan array binding signal (z-score) [7] | glycan array binding signal (z-score) [8] | glycan array binding signal (z-score) [9] | glycan array binding signal (z-score) [10] | glycan array binding signal (z-score) (Gal3S6S(b1-4)GlcNAc6S) | glycan array binding signal (z-score) (GalNAc(a1-3)Gal) | glycan array binding signal (z-score) [11] | glycan array binding signal (z-score) [12] | glycan array binding signal (z-score) [13] | glycan array binding signal (z-score) (Man(a1-3)[Man(a1-6)]Man) | glycan array binding signal (z-score) [14] | glycan array binding signal (z-score) [15] | glycan array binding signal (z-score) [16] | glycan array binding signal (z-score) [17] | glycan array binding signal (z-score) (Neu5Ac(a2-8)Neu5Ac) | glycan array binding signal (z-score) (Fuc(a1-2)[Gal(a1-3)]Gal) | glycan array binding signal (z-score) [18] | glycan array binding signal (z-score) (Gal(a1-3)Gal) | glycan array binding signal (z-score) [19] | glycan array binding signal (z-score) (Gal3S(b1-4)GlcNAc6S) | glycan array binding signal (z-score) (GlcA(b1-3)GlcNAc) | glycan array binding signal (z-score) (GlcNAc(b1-3)Gal(b1-4)Glc) | glycan array binding signal (z-score) (Neu5Ac(a2-6)GalNAc) | glycan array binding signal (z-score) [20] | glycan array binding signal (z-score) (Neu5Gc(a2-3)Gal(b1-4)Glc) | glycan array binding signal (z-score) [21] | glycan array binding signal (z-score) (Neu5Gc(a2-6)GalNAc)
1 | B1 | -0.187 | -0.282 | 2.74 | 1.41 | 5.65 | -0.369 | -0.323 | -0.622 | -0.397 | -0.538 | -0.52 | -0.411 | -0.144 | 0.451 | 7.43 | 3.25 | 10.1 | -0.751 | -0.45 | -0.483 | -0.515 | 0.008 | 0.139 | -0.039 | – | – | – | – | – | – | – | – | – | – | – | –
2 | B2 | – | -0.191 | – | – | 7.28 | -0.416 | – | – | – | – | – | – | – | – | 6.13 | 5.44 | 6.84 | – | – | – | – | – | – | – | -0.054 | -0.148 | -0.317 | -0.344 | -0.09 | 0.168 | 5.09 | -0.16 | -0.279 | -0.253 | -0.059 | -0.125

Source: the supplement of paper PMC8728848
